Data: PubChem BioAssay AID1566 (Sanford-Burnham Center for Chemical Genomics, 2009)
Among all 290,000 compounds or so, about 1,800 (0.62%) were called active. The entries come from a sample that favours actives as a whole. A number with no mark means an inactive call. Rule as the data show it: active = inhibition above about 50%; inactive = the rest.

assay: inhibition of NOD2-driven NF-kB reporter – cell-based, luminescence, uHTS, HEK293 (AID 1566); settings: HEK293 NOD2/NF-kB luciferase reporter, at 4 µM, hits give high values

SMILES | inhibition
COc1ccc(-c2nc3c(c(SCC(=O)N4CCOCC4)n2)Cc2c(CO)cnc(C)c2O3)cc1 | 32%
O=C(O)c1c2c(nc3ccccc13)/C(=C/c1ccc(O)cc1)CC2 | 72.4% (active)
COc1ccccc1N1CCN(C(=O)c2cc(C(=O)N3CCN(c4ccccc4OC)CC3)cc([N+](=O)[O-])c2)CC1 | 3.5%
CCOc1ccccc1-c1cc(C(=O)N/N=C/c2ccc(O)c(OC)c2)c2ccccc2n1 | -16.4%
COc1ccc(-n2c(Cc3cccn3C)nnc2SCC(=O)Nc2ccc3c(c2)OCCO3)cc1 | 6.8%
N/C(CC(=O)Nc1cccc(C(F)(F)F)c1)=N/O | 5.4%
CC(=O)Nc1ccc(S(=O)(=O)Nc2ccc3ccccc3n2)cc1 | 10.8%
O=C(CC(Nc1ccc(Cl)cc1Cl)C(=O)O)c1ccccc1 (configuration not stated) | 61.2% (active)
CCCSc1nnc(-c2c[nH]c3ccccc23)n1CC | -33.8%
O=C(O)c1cccc(CN2C(=O)S/C(=C/c3cccc([N+](=O)[O-])c3)C2=O)c1 | -10.3%
COc1cc(NS(=O)(=O)c2ccc(N/C=C(\C=O)c3nc4ccccc4o3)cc2)nc(OC)n1 | 11%
CCn1nc(C(=O)OCC(=O)c2cc(C)n(Cc3cccs3)c2C)c2ccccc2c1=O | -20.7%
Cc1ccccc1NC(=O)C(C)Sc1nnc(-c2ccncc2)n1CC1CCCO1 (configuration not stated) | -16.6%
CCC(=O)N1CCc2cc(S(=O)(=O)CCC(=O)NC(C)CC)ccc21 (configuration not stated) | 10.4%
COc1ccc(NC(=O)c2cc([N+](=O)[O-])ccc2N2CCCC2)cc1 | 7.4%
Cc1ccc(NC(=S)N2CCC(NC(=O)c3ccccc3)CC2)cc1 | 93% (active)
O=C(Nc1nc(-c2ccccc2)cs1)c1ccc(N2CCOCC2)c([N+](=O)[O-])c1 | 68.1% (active)
Cc1ccc(/C=C/C(=O)Nn2cnnc2)cc1 | 5%
Cc1ccc(C)c(C(=O)CSc2n[nH]c(-c3ccncc3)n2)c1 | 11%
CC(C)OC(=O)Nc1ccc(Oc2c(F)c(F)c(F)c(F)c2F)cc1 | -5.3%
COc1ccc(CNC(=O)c2ccc3ccccc3n2)cc1 | 0.9%
Cc1cc(=O)oc2c(C)c(OC(C)C(=O)Nc3ccc(N4CCC(C)CC4)cc3)ccc12 (configuration not stated) | 3.4%
CCOc1ccc(/C=C2\SC(=S)NC2=O)cc1OC | -106%
O=C(NN1CCOCC1)c1ccc(S(=O)(=O)N2CCCCC2)cc1 | 4.3%

SMILES | inhibition
CCc1ccc(-c2cc(C)no2)cc1S(=O)(=O)N1CCOc2ccc(C)cc21 | 16.8%
CCN(CC)S(=O)(=O)c1cc(NC(=O)C(CC(C)C)NC(N)=O)ccc1C (configuration not stated) | 57.5% (active)
CNC(=O)COC(=O)c1c2c(nc3ccccc13)CCC2 | 4.8%
CCCCCC(=O)N/N=C/c1ccc([N+](=O)[O-])o1 | 28.5%
CCc1c(C)sc(NC(=O)c2cc(-c3ccc(O)cc3)on2)c1C#N | 50.7% (active)
Cc1ccc2nc(-c3ccc(O)c(O)c3)cn2c1 | -51.7%
O=C(Nc1cc2ccccc2oc1=O)c1ccccc1 | 18.1%
CCN(CC)C(=O)c1ccc2c(=O)n(CCOC)c(=S)[nH]c2c1 | 17.5%
CCC(CC)COC(=O)C1=C(C)NC(=O)NC1c1cc(OC)ccc1OC (configuration not stated) | -2%
CCOC(=O)N1CCN(C(=O)c2ccc(Cn3c(=S)[nH]c4cc(OCC)c(OCC)cc4c3=O)cc2)CC1 | 43.9%
CCC/C(=N\NC(=O)CNC(=O)/C=C/c1ccco1)c1ccccc1 | 6.6%
CC(C)CN1CCN(CCCc2ccccc2)C(CCO)C1 (configuration not stated) | -35.5%
Cc1nnn(C23C[C@@H]4C[C@@H](CC(C(=O)N5CCN(c6ccccc6)CC5)(C4)C2)C3)n1 | -0.7%
CC(C)(C(N)=O)N1CCN(c2ncc(C(F)(F)F)cc2Cl)CC1 | 9.3%
Cc1ccc(S(=O)(=O)CNC(=O)c2ccccc2)cc1 | 1.3%
CCOC(=O)Cc1csc(NS(=O)(=O)c2cc(Cl)ccc2Cl)n1 | -18.2%
CC1(C)CC(N2CCCC2)=CC(=[N+]2CCCCC2)C1 | 33.8%
Cc1ccc(NC(=O)Nc2ccc(Cl)cc2)c(Br)c1 | -38.7%
COCCNC(=O)C1CC(c2ccc([N+](=O)[O-])cc2)=NO1 (configuration not stated) | 21%
Cc1ccc(C(=O)N2CCCC(Nc3ccc(C)c(C)c3)C2)c(=O)[nH]1 (configuration not stated) | 9.6%
Cn1nnc2cc(C(=O)NCc3ccc4c(c3)OCO4)ccc21 | -37.1%
CC(C)Nc1ncnc2ccc(Br)cc12 | 43%
O=C(O)COc1ccc(-c2nccc(-c3cccs3)n2)cc1 | 55.9% (active)
